Bioassay records deposited in PubChem by ICCB-Longwood Screening Facility, Harvard Medical School.
Shown are actives, neighbours in structure and some others; about 1.4% of the full set was active somewhere.
Mtb MbtI inh = MbtI salicylate synthase inhibitors, primary screen, biochemical, fluorescence intensity | inhibition, % (no concentration beside the values) | actives 0.89% (n = 100,000) | P9WFX0 | AID 493033, 2011 | purified MbtI enzyme, fluorescence intensity read-out; in the data active means inhibition mostly above about 56%, no sharp cut-off; inactive means mostly below about 77%
AID504770 = growth inhibition of E. coli YBA685, primary screen, V. cholerae RctB inhibitors. E. coli YBA685 rctB-dependent plasmid, OD600 growth, 3 h; active compounds read low. z-score (test concentration not listed). actives 0.27% (n = 130,000). AID 504770, 2011; in the data active means z-score below about -2, passing the limit was not always enough
PV pol inh = poliovirus RdRp elongation inhibitors, primary screen, biochemical, fluorescence polarization, total intensity; poliovirus polymerase elongation; active compounds read low; % elongation, % (compound at 16.7 µg/mL); Genome polyprotein (Poliovirus type 1 (strain Mahoney)), P03300; actives 0.66% (n = 150,000); AID 588519, 2011; in the data active means % elongation below about 90%
Target sequence (P03300 1749-2209 limits assumed): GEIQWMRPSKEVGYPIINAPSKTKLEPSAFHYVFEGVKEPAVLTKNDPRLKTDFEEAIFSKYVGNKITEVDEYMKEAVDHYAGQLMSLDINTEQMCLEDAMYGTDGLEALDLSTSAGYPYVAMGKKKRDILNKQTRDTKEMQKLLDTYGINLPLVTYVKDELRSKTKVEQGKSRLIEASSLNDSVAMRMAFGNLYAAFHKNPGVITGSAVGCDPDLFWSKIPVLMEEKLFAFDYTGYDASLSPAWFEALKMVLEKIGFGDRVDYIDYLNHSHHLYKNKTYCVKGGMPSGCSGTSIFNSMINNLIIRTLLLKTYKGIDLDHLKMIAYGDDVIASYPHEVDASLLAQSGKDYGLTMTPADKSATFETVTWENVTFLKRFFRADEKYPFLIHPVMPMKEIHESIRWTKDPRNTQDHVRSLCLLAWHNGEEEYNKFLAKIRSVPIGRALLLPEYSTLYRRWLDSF
MenB inh = M. tuberculosis MenB inhibitors, primary screen, biochemical, absorbance. 1,4-dihydroxy-2-naphthoyl-CoA synthase (Mycobacterium tuberculosis (strain ATCC 25618 / …. inhibition, % (concentration not given with the values). actives 0.43% (n = 100,000). AID 540299, 2011. MenB enzyme assay, absorbance read-out; in the data active means inhibition above about 21%, passing the limit was not always enough
Numbers stand for hits; n = inactive; x = not tested or not shown; ! = not active in a repeat.

SMILES | Mtb MbtI inh | AID504770 | PV pol inh | MenB inh
Cc1cccc(Nc2nc3nonc3nc2Cl)c1 | x | n | 48.0 | n
Oc1ccccc1C1=NC(c2ccc(F)cc2)NC(c2cccnc2)C1 (stereo not drawn) | n | n | n | n
O=C1C2CCCC1CC(C(=O)N1CCN(c3ccccc3Cl)CC1)C2 (stereo not drawn) | n | n | n | n
CC1=C/C(=N/OC(=O)c2ccccc2)C=CC1=O | n | n | n | n
O=C(Nc1scc(-c2cccs2)c1C(=O)O)c1cccs1 | x | n | n | n
CC1=CC(=NC(=O)c2ccco2)C(C)=CC1=O | 100.1 | n | n | n
CC(C)(C)c1[nH]oc(=O)c1N=O | n | -7.3 | x | x
Cc1cc2nc(N3C(=N)SCC3=O)sc2cc1C | n | n | n | n
CCc1ccc(N2C(=O)CC(Sc3ccccn3)C2=O)cc1 (stereo not drawn) | 69 | n | n | n
Cc1cc(C)c(NC(=O)COC(=O)c2nccnc2N)c(Cl)c1 | n | n | n | n
N#C/C(C(=O)N1CCCCC1)=C(/S)Nc1ccccc1 | 71 | n | n | n
O=C1OCC(CO)(CO)N=C1NNc1ccccc1 | n | n | n | n
CCOC(=O)C(Sc1nc2c(c(=O)[nH]1)CCCC2)c1ccccc1 (stereo not drawn) | 73.7 | n | x | n
CCn1c(SCC(=O)OC)nnc1-c1ccc(O)cc1 | n | n | n | n
CCn1nc(N)c2c(O)[nH]c(=O)cc21 | n | n | 40 | n
COc1ccc(C2CC(=O)N3CN(C4CCCCC4)CSC3=C2C#N)cc1 (stereo not drawn) | x | x | 75 | x
S=c1sscc1-c1ccccc1 | x | n | 53.0 | n
O=C(COC(=O)C1CCN(C(=O)Nc2ccccc2)CC1)c1c[nH]c2ccccc12 | n | n | n | n
C/C(C/C(C)=C1/SC(=S)NC1=O)=C1\SC(=S)NC1=O | 80.8 | n | n | n
CCN(Cc1ccccc1)C(=O)c1cc2cccnc2n(C)c1=O | n | n | n | n
CC(Sc1nnc(-c2ccc(F)cc2)n1Cc1ccccc1)C(=O)NCc1ccco1 (stereo not drawn) | n | n | n | n
O=C1C=CC(=O)N1c1ccc(C2CCCCC2)cc1 | x | n | x | x
CCCCC1CCC(C(=O)O)CC1 (stereo not drawn) | n | n | n | x
CCOc1ccc(NC(=S)NCCCn2ccnc2)cc1 | n | n | n | n
Nc1cccc2c1C(=O)N(C(=O)/C=C/c1cccc(F)c1)C2=O | n | n | 82 | n
SMILES | Mtb MbtI inh | AID504770 | PV pol inh | MenB inh
CCCS(=O)(=O)N1CCN(Cc2ccc(OC)c(OCC)c2)CC1 | n | n | n | n
O=C(c1ccco1)N1CCN(C(=O)c2ccco2)CC1 | n | n | n | n
CCC(CC)NC(=O)COc1ccc(Cl)cc1Cl | n | n | n | x
Cc1c(Cl)cccc1N1CC(C)(C)C1=O | x | n | x | x
O=C(c1cc(O)ccc1O)c1coc2ccc(O)cc12 | 100 | n | n | n
Cn1cc(CCCC(=O)N2CCCC2)c2ccccc21 | n | n | n | n
S=C(NCCCn1ccnc1)Nc1ccccc1 | n | n | 23.0 | n
CCOC(=O)c1c(NC(=O)c2cc(CC(C)C)on2)sc(C(C)=O)c1C | x | x | 81 | x
CCOC(=O)c1sc(NC(=O)C2c3ccccc3Oc3ccccc32)c(C#N)c1C | x | x | 76 | x
CCCn1c(=O)c2ccccc2n2c(=S)[nH]nc12 | 75 | n | n | n
COc1ccc(N2CCN(C(=O)N3c4ccccc4Sc4ccccc43)CC2)cc1 | n | n | n | n
CCNc1nc(NCC)nc(NCCO)n1 | n | n | n | 32.3
Cc1ccc(S(=O)(=O)c2[nH]c(=S)sc2N2CCOCC2)cc1 | 93 | n | x | n
COc1ccc2c(c1)CCc1sc(/N=C/c3ccc(C)cc3)nc1-2 | n | n | n | n
CCOC(=O)CN=C(c1ccccc1)c1ccccc1 | x | n | n | n
COc1cc(Cl)ccc1N=NN1CCOCC1 | x | -3.95 | x | x
CCCCCNc1nc(C)c(C(=O)OCC)s1 | n | n | n | n
CCOc1ccccc1-c1n[nH]c(=S)n1N | n | n | 83 | n
O=C(O)CCC(=O)c1ccccc1 | n | n | 75 | n
COC(=O)CN(C)c1nnc(N)s1 | 96.2 | n | n | n
O=c1sn(-c2ccccc2C(F)(F)F)c(=O)n1CC1CC1 | 99 | n | n | n
CCCOc1ccc(/C=C/C(=O)Nc2sc(C)c(C)c2C(=O)OCC)cc1OC | x | x | 73 | x
CCOC(=O)C(O)(c1ccc2nc(N)sc2c1)C(F)(F)F (stereo not drawn) | n | n | n | n
COC(=O)c1c(-c2cccs2)csc1NC(=O)c1ccc(OC)c(OC)c1 | x | x | 69 | x
Cc1nn(-c2ccccc2)c2c1P(=S)(N1CCOCC1)N(C)C(c1ccccc1)=N2 (stereo not drawn) | n | n | 82 | n
SMILES | Mtb MbtI inh | AID504770 | PV pol inh | MenB inh
O=C1c2ccccc2C(=O)N1CCc1nn2c(-c3cccnc3)nnc2s1 | 87 | n | n | n
CC(=O)Nc1ncc2c(n1)CC(c1ccc(C)cc1)CC2=O (stereo not drawn) | n | n | n | n
C=CCN(CC=C)Cn1c(=S)oc2ccc(S(=O)(=O)Nc3ccc(OC)cc3)cc21 | 85.2 | n | n | n
Cn1cccc1C(=O)Nc1ccc2c(c1)nc1n2CCCCC1 | n | n | n | n
COc1ccc2[nH]c(C(=O)N(C)c3ccccc3Cl)cc2c1 | x | n | x | x
Cc1ccc(N(C)S(=O)(=O)c2cc(-c3cc(C)no3)ccc2C)cc1 | n | n | n | n
Cc1nn(CCC#N)c2c1P(=S)(N1CCCCC1)OC(c1ccccc1)=N2 (stereo not drawn) | n | n | 90 | n
CC1=C(c2ccc(Cl)cc2)S(=O)(=O)N=C1N1CCC(C(=O)NC2CCCC2)CC1 | n | n | n | n
Cc1c(N=c2scc(-c3ccc4c(c3)NC(=O)CO4)n2Cc2ccccc2)c(=O)n(-c2ccccc2)n1C | n | n | n | n
CN(C)Cc1nnnn1CCn1nnnc1CN(C)C | x | n | n | n
COc1ccc(Cn2c(=O)[nH]c3cc(C(=O)NC4CCCCC4)ccc3c2=O)cc1 | n | n | n | n
FC(F)(F)c1cccc(-n2cncn2)n1 | n | n | n | n
O=C(Nc1ncc(Cc2ccccc2)s1)c1ccccc1 | x | n | x | x
CCOC(=O)c1cnc2ccccn2c1=O | n | n | n | n
Cc1cc(C)c2c(=O)n(C(=O)c3cccs3)sc2n1 | 100 | n | n | n
Cc1cc(C)nc(NNC(=S)NCc2ccc3c(c2)OCO3)n1 | 75 | n | n | n
Cn1c(=O)[nH]c2nnc(-c3ccccn3)nc2c1=O | n | n | 89.0 | n
O=C1C=CC(=O)N1CCc1ccccc1 | 93.2 | n | n | x
Cc1ccc(C2=NS(=O)(=O)N(C)C(C(=O)Nc3sc4c(c3C(N)=O)CCCC4)=C2)cc1 | 58 | n | n | n
O=C(Cc1cccs1)Nc1nnc(-c2ccc(Cl)cc2)s1 | x | n | x | x
CC(C)Sc1n[nH]c(=S)s1 | 98 | n | 88 | n
O=C1NC(=O)C(=C/C=C/c2ccccc2)C(=O)N1 | 78 | n | n | n
Cc1ccccc1NS(=O)(=O)N1CCCCC1 | x | n | x | x
O=C(COc1ccc(Cl)cc1)OCc1ccc(Br)cc1 | n | n | n | x
CC1CN(C(=S)NCCc2ccccc2)CC(C)O1 (stereo not drawn) | n | n | n | n
COC(=O)C(C)N1C(=O)S/C(=C/c2ccc(N3CCCCCC3)o2)C1=O (stereo not drawn) | 53.2 | n | n | n
